# Assay results published in PubChem BioAssay.
# How the values were obtained:
# [1] = tested on: Human papillomavirus type 1a protein E7 (residues 44-93); assay: HPV1a E7 fragment binders on microarrays, primary screen, biochemical, small-molecule microarray, residues 44-93, 635 nm fluorescence (AID 1108); conditions: small-molecule microarray binding, fluorescence 635 nm; higher = more signal;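 further: E7 fragment applied at 1 µg/mL in TBST for 1 h at 4 C; score combines spot fluorescence with its signal to noise ratio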
# [2] = modulators of HCV replicon luciferase signal, primary screen, HCV replication inhibitor project, Huh7 cells, luciferase reporter (AID 1109); conditions: 48 h, higher = more signal;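 further: huh7 hepatoma cells harbouring a luciferase neomycin HCV replicon reporter; luciferase luminescence as measure of HCV replicon replication; test concentration not given here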
# [3] = target: Left-right determination factor 2 (Homo sapiens) (UniProt O00292); assay: LEFTY2 binders on small-molecule microarrays, primary screen, biochemical, small-molecule microarray, 635 nm fluorescence scan (AID 1110); conditions: LEFTY2 binding, higher = more signal
# Sequence of Left-right determination factor 2 (Homo sapiens) (O00292 whole entry, looked up): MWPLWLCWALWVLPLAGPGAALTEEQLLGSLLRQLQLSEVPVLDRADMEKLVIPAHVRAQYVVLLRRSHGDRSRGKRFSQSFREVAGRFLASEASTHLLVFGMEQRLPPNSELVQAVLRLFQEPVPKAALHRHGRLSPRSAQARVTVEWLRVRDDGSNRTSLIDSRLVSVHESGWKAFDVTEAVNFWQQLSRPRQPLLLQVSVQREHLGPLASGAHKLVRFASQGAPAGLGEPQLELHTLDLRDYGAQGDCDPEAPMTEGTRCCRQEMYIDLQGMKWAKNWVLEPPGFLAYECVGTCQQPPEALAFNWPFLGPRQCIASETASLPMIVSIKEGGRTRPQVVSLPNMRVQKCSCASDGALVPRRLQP
# [4] = target: Calmodulin-1 (Homo sapiens) (UniProt P0DP23); assay: CALM1 binders on microarrays, EGTA buffer, profiling panel, biochemical, small-molecule microarray, Cy5-labelled CALM1 (AID 1111); conditions: Cy5-CALM1 binding fluorescence, higher = more signal;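 further: labelled calmodulin applied in Tris saline Tween buffer holding calcium plus EGTA and DTT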
# [5] = target: Calmodulin-1 (Homo sapiens) (UniProt P0DP23); assay: calcium-bound CALM1 binders on microarrays, profiling panel, artefact control for SMM control-protein annotation, biochemical, small-molecule microarray, Cy5-labelled CALM1, plus calcium (AID 1112); conditions: Cy5-CALM1 binding fluorescence, higher = more signal;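 further: score merges spot fluorescence with signal to noise from triplicate slides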
# [6] = small-molecule microarray binders of probe aWnt5a, primary screen, biochemical, biotinylated probe, 635/667 nm fluorescence (AID 1113); conditions: higher = more signal;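 further: score merges 667 nm fluorescence intensity with signal-to-noise per printed feature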
# [7] = small-molecule microarray binders of probe aShh, primary screen, biochemical, biotinylated probe, 635/667 nm fluorescence (AID 1114); conditions: higher = more signal;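 further: probe is biotin-labelled aShh protein from a stem cell growth factor screen; measures binding of labelled protein to compounds printed on the slide; score merges feature fluorescence at 667 nm with signal-to-noise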
# [8] = small-molecule microarray binders of probe aNog, primary screen, biochemical, biotinylated probe, 635/667 nm fluorescence (AID 1115); conditions: higher = more signal;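 further: probe is biotinylated aNog protein used at 0.15 µg/mL for 1 h at 4 C; z-score combines 667 nm fluorescence of each spot with its signal to noise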
# [9] = target: Torsin-1A-interacting protein 1 (Homo sapiens) (UniProt Q5JTV8); assay: LAP1 binders from COS7 cell lysate, primary screen, small-molecule microarray, 635/667 nm fluorescence (AID 1116); conditions: COS7-hLAP1 lysate binding, 635 nm fluorescence, higher = more signal
# Sequence of Torsin-1A-interacting protein 1 (Homo sapiens) (Q5JTV8 whole entry, looked up): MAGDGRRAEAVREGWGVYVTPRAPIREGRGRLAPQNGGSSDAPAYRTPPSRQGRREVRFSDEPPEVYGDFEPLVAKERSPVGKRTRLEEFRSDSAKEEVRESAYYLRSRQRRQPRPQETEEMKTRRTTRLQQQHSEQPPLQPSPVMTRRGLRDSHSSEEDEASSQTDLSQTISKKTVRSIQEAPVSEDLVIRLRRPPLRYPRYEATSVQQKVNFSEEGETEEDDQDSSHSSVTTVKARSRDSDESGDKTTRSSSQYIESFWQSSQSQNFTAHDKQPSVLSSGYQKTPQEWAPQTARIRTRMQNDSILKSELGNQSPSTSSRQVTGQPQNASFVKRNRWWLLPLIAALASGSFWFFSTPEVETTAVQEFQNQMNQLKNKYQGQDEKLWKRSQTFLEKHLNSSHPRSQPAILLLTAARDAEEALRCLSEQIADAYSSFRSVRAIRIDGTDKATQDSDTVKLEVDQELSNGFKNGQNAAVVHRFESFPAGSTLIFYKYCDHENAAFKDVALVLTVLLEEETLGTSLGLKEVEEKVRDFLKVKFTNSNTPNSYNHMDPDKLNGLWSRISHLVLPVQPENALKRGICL
# [10] = target: Alpha-bungarotoxin (Bungarus multicinctus) (UniProt P60615); assay: alpha-bungarotoxin binders on microarray, profiling panel, artefact control for SMM control protein annotation, biochemical, small-molecule microarray, Alexa647 label, 635/667 nm fluorescence (AID 1117); conditions: alpha-BTX-A647 binding fluorescence, higher = more signal
# Sequence of Alpha-bungarotoxin (Bungarus multicinctus) (P60615 whole entry, looked up): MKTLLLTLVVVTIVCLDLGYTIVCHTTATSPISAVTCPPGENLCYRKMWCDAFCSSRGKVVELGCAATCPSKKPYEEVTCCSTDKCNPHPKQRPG
SMILES,composite z-score [1],z-score [2],composite z-score [3],composite z-score [4],composite z-score [5],composite z-score [6],composite z-score [7],composite z-score [8],composite z-score [9],composite z-score [10]
C=CC[C@H](O)c1ccc(O)c(F)c1,-2.12,-1.74,-1.13,-0.829,-0.589,-0.229,-0.138,-0.537,-0.992,-0.328
CC1C2C(CCCO)=CC(C3C(=O)N(C)C(=O)C23)N1Cc1cccc(OC(F)(F)F)c1 (stereo not given),1.47,-0.75,0.101,1.65,0.841,0.0317,0.522,1.64,1.62,1.42
O=C1O[C@H](c2ccccc2)[C@H](c2ccccc2)N2[C@H]1[C@@H](C(=O)O)[C@]1(C(=O)Nc3ccccc31)[C@H]2c1ccc(OCCO)cc1,1.45,0.042,-0.242,1.58,0.5,-0.0977,-0.187,-0.574,0.811,0.968
COc1ccc([Si](C)(C)[C@H]2[C@H](CC(=O)N(CCO)Cc3ccccc3)O[C@@]3(C(=O)N(c4ccccc4)c4ccccc43)[C@@H]2C)cc1,1.32,-5.19,0.753,0.503,-0.0244,-0.104,0.0022,-0.519,0.105,1.17
COc1ccc(NN2C(C(O)c3ccccc3)C=CC3C(=O)N(C4CCCCC4)C(=O)C32)cc1 (stereo not given),1.45,-0.888,0.395,1.38,-0.15,0.0974,0.13,0.908,0.644,1.13
C=C(CCCC)C(=O)CC[C@H](OC(=O)c1ccccc1-c1ccccc1C(=O)O)c1cccc(OCCO)c1,-0.109,-1.92,0.0292,-0.268,-0.832,-0.13,-0.0866,-0.318,0.206,-0.0274
COC(=O)[C@@]1(Cc2ccc(F)cc2)[C@@H]2C(=CC(=O)[C@H]2CC(=O)C(=O)N2CCCC2)CN1C(=O)c1ccccc1,1.47,-2.78,0.643,1.38,-0.24,0.625,0.761,2.06,1.25,0.683
CN(C)CCCC[C@@H]1NC(=O)[C@H]2C[C@@H](C(=O)NCCCCCCNC(=O)CS)[C@@H](c3cccc(OCCO)c3)N2C1=O,0.521,0.0145,-0.17,-0.0373,-0.323,-0.113,-0.0709,-0.429,0.358,0.539
O=C1O[C@@H](c2ccccc2)[C@@H](c2ccccc2)N2[C@@H](c3ccccc3OCCO)[C@]3(C(=O)Nc4ccc(C#CC5(O)CCCCCC5)cc43)[C@@H](C(=O)N3CCCCCCC3)[C@H]12,1.61,-2.22,1.87,3.06,1.82,1.65,3.04,3.8,5.6,4.54
CO[C@H]1O[C@H](CO)[C@@H](OC(=O)Nc2cccc(F)c2)[C@H](OC(=O)Nc2ccc3c(c2)OCO3)[C@@H]1OC(=O)Nc1ccc2c(c1)OCO2,1.5,-1.14,-0.0699,0.911,-1.04,0.0186,0.214,0.724,1.46,1.02
COc1ccc(C(=O)Nc2ccc(CN3C(=O)[C@@]4(O[C@@H](CC(=O)N(CCO)Cc5ccccc5)[C@H]([Si](C)(C)c5ccc(OC)cc5)[C@H]4C)c4ccccc43)cc2)cc1,-0.471,-3.92,0.444,0.655,-0.0779,-0.14,-0.341,-0.31,0.121,0.331
C=C(COC)C(=O)CC[C@H](OC(C)=O)c1ccccc1OCCO,0.0337,-1.94,-0.0181,-0.714,-1.1,-0.15,-0.223,-0.397,1.59,-0.15
O=C(N1CCOCC1)[C@]1(CCS(=O)(=O)c2ccccc2)N=C(c2ccc(OCCCO)cc2)O[C@@H]1c1ccccc1,0.794,-0.954,-0.685,1.52,1.14,-0.0445,0.123,-0.087,2.3,1.82
COCCOC(=O)N1C(=O)[C@@]2(c3cc(C#CCNC(N)=O)ccc31)[C@H](C(=O)Nc1nc3ccccc3s1)[C@H]1C(=O)O[C@H](c3ccccc3)[C@H](c3ccccc3)N1[C@@H]2c1ccc(O)cc1,1.2,-1.21,0.23,0.68,0.575,-0.124,0.0483,-0.314,0.618,1.6
O=C1O[C@H](c2ccccc2)[C@H](c2ccccc2)N2[C@H]1[C@@H](C(=O)N1CCCCCCC1)[C@]1(C(=O)Nc3ccc(C#CCCO)cc31)[C@H]2c1ccc(O)cc1,1.52,-0.637,1.69,3.02,1.75,1.62,2.01,0.939,5.54,4.23
CCOC(=O)C[C@H]1[C@H](OC(=O)c2cc3ccccc3oc2=O)[C@@H](NC(=O)c2ccc(-c3ccccc3)cc2)c2cc(OCCCO)ccc2N1C(=O)Cc1ccc(OC)cc1,0.697,-0.971,0.497,-0.0241,-0.273,-0.0735,-0.0035,0.179,0.674,0.731
CCOC(=O)C1=CCC(c2cccn2C(=O)OC(C)(C)C)N(S(=O)(=O)c2ccc(C)cc2)C1 (stereo not given),0.18,-3.94,0.379,0.864,0.439,-0.104,0.428,1.21,1.52,2.21
